In PubChem BioAssay (NCATS):
Records with an inconclusive call do not appear. Entries that show only a call come without a potency. A number with no mark means an inactive call. The source made the active and inactive calls. Calls follow the shape of the dose curve; as a rule, active = well fitted curve in the direction sought with a large enough effect; inconclusive = small, poorly fitted or top-dose-only effect, or another doubt; inactive = no such curve, though single readings can be large; an effect the other way counts as inactive or inconclusive.

Columns and labels:
[1] = qHTS for Inhibitors of Plasmodium falciparum (7G8) proliferation (AID 504316); also: nearly all actives have a fitted effect of over 65% in size; also: potency is read from the fitted curve at half-maximal effect
Outline: (§1)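 Erythrocytes infected with P. falciparum line (0.3% parasitemia, 2.5% hematocrit final) incubated with compounds 72 h at 37 °C, 5% CO2; SYBR Green lysis buffer added, fluorescence read next day. Normalized to 0.29 uM artemisinin and DMSO.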

[2] = qHTS for Inhibitors of Plasmodium falciparum (CP250) proliferation (AID 504320)
Outline: as §1

[3] = qHTS for Inhibitors of Plasmodium falciparum (HB3) proliferation (AID 504318); also: nearly all actives have a fitted effect of over 60% in size
Outline: as §1

SMILES	Potency [1]	Potency [2]	Potency [3]
CCN(CC)CCCN1C=C2C(=O)C(C)(OC(=O)c3cccs3)C(=O)C=C2C=C1CCCC(=O)OC (stereo not drawn)	inactive	inactive	
C=CCN1C=C2C(=O)C(C)(OC(=O)CC)C(=O)C=C2C=C1CCCC (stereo not drawn)	inactive	inactive	inactive
O=C1C=CC2(OCCCO2)C(Br)=C1CO	inactive	inactive	inactive
CC(C)Nc1oc(-c2ccccc2)nc1C=Cc1ccccc1		inactive	
COc1ccc(C=CC2=CC3(C)CC2(C)C(c2ccc(OC)cc2)CC3=O)cc1 (stereo not drawn)	1690 nM (active)	inactive	
C=CCN1c2ccccc2[C@]23C[C@@H](C(=O)OC)N(S(=O)(=O)c4ccc(Br)cc4)C2=NC(C(=O)OC)=C(C(=O)OC)[C@H]13	inactive		
CCCCc1cc2c(cn1)=C(OC(=O)c1ccc(Cl)nc1)C(C)(OC(=O)CC)C(=O)C=2 (stereo not drawn)		inactive	
